About 83,000 compounds went through this panel and 20% of them were active in at least one assay; those are over-represented in the sample as a whole.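 Growth was measured after 48 h exposure to one concentration of compound in 96-well plates. Values under 10 count as active.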 Unmarked numbers belong to inactive results. Active and inactive are the calls of the source.
Assays:
Assay in all cases: NCI-60 one-dose screen, 48 h (100 = growth as untreated, 0 = no growth, -100 = all killed)
Conditions in all cases: 10 µM unless noted
HCT-15 colon = tested on: HCT-15 colon
HT29 colon = tested on: HT29 colon
SNB-75 CNS = tested on: SNB-75 CNS
SNB-19 CNS = tested on: SNB-19 CNS
U251 CNS = tested on: U251 CNS
PC-3 prostate = tested on: PC-3 prostate
SK-MEL-5 melanoma = tested on: SK-MEL-5 melanoma
UACC-62 melanoma = tested on: UACC-62 melanoma
LOX IMVI melanoma = tested on: LOX IMVI melanoma
SK-MEL-28 melanoma = tested on: SK-MEL-28 melanoma

Row | Structure (SMILES) | growth (HCT-15 colon) | growth (HT29 colon) | growth (SNB-75 CNS) | growth (SNB-19 CNS) | growth (U251 CNS) | growth (PC-3 prostate) | growth (SK-MEL-5 melanoma) | growth (UACC-62 melanoma) | growth (LOX IMVI melanoma) | growth (SK-MEL-28 melanoma)
1 | O=C(Nc1ccncc1F)c1cn(CC2CC2)c2ccccc12 | 97.3% | 102% | 103% | 97.2% | 98.4% | 97.6% | 97.3% | 95.3% | 97% | 
2 | COc1ccc(C(=O)c2cc(OC)c(OC)c(OC)c2)cc1OC(C)=O | 12.7% | 18.8% | 40.4% | 28.3% | 6.47% (active) | 14.1% | -35.1% (active) | 38.9% | 19.7% | 56.6%
3 | CC(C)(C)C(=O)OCOP(=O)(NCc1ccccc1)C1CCCN(O)C1=O (stereo not drawn) | 22.5% | 21.5% | 70.6% | 37.9% | 13.8% | 67.7% | 31.2% | 19.5% | 51.9% | 17%
4 | O=c1[nH]cc(N(CCCl)CCCl)c(=O)[nH]1 | 75.6% | 63.4% | 62.9% | 65.1% | 64.7% | 49.5% | 82% | 64% | 46% | 
5 | c1ccc(CSC(c2ccccc2)c2ccccc2)cc1 | 106% | 84.1% | 119% | 104% | 102% | 104% | 112% | 103% | 100% | 143%
6 | CC[C@H](NC(=O)[C@H]1CCCCN1C)C(=O)N(C)[C@H](C[C@@H](OC(C)=O)c1nc(C(=O)N[C@@H](Cc2ccccc2)C[C@H](C)C(=O)O)cs1)C(C)C | 6.42% (active) | 2.74% (active) | 24.9% | 17.6% | 14.9% | 22.9% | -40.3% (active) | 27.1% | 13.2% | 73.7%
7 | O=C1NC(=O)C(=Cc2cn(CCCCCCn3c4ccccc4c(=O)c4ccccc43)c3ccccc23)C(=O)N1 | 75.1% | 97.2% | 94.5% | 86% | 90.4% | 84% | 90.5% | 63.5% | 83.8% | 102%
8 | CCCCCCCOC(C(=O)OCCN(CC)CC)(c1ccccc1)c1ccccc1 | 49.9% | 31.4% | 86.1% | 94% | 77.8% | 61.2% | 78.2% | 103% | 92.2% | 96%
9 | C[C@]12CC[C@H]3[C@@H](CC[C@]4(O)C[C@@H](O[C@@H]5O[C@H](CO)[C@@H](O[C@@H]6OC[C@@H](O)[C@H](O)[C@H]6O)[C@H](O)[C@H]5O)CC[C@]34C=O)[C@@]1(O)CC[C@@H]2C1=CC(=O)OC1 | -9.5% (active) | 3.12% (active) | 28% | 26% | 4.09% (active) | 4.54% (active) | -14.1% (active) | 1.05% (active) | -37.3% (active) | 41.6%
10 | COC(=O)[C@@H](C)C[C@H](Cc1ccccc1)NC(=O)c1csc(CC[C@H](C(C)C)N(C)C(=O)[C@@H](NC(=O)[C@H]2CCCCN2C)C(C)C)n1 | 10.9% | 3.34% (active) | 42.6% | 35.4% | 14.8% | 27.6% | -19.5% (active) | 40.7% | 28.6% | 63.2%
11 | CNCc1cccnc1 | 108% | 85.7% | 104% | 115% | 99.6% | 89% | 106% | 108% | 98.2% | 120%
12 | C[Se]C(=O)c1ccccc1OC(C)=O | 81% | 11.1% | -42.4% (active) | 46.6% | 46% | 70% | 79.3% | 58.2% | 45.3% | 46.1%
13 | C=CC[PH+](c1ccccc1)c1ccccc1.C=CC[PH+](c1ccccc1)c1ccccc1.[Cl][Pt][Cl] | 31.4% | 41.1% | 66.2% | 70.5% | 37.5% | 54.4% | 85.8% | 52.9% | -6.81% (active) | 28.4%
14 | CCOC(=O)[C@@H](C)C[C@H](Cc1ccccc1)NC(=O)c1csc([C@@H](C[C@H](C(C)C)N(C)C(=O)[C@H](CCC(C)C)NC(=O)[C@H]2CCCCN2C)OC(C)=O)n1 | 15.2% | -14.9% (active) | 37.6% | 39.9% | 2.75% (active) | 13.7% | -25.5% (active) | 40.7% | 15.2% | 64.8%
15 | COC(=O)[C@H](C[C@H](Cc1ccccc1)NC(=O)c1csc([C@@H](C[C@H](C(C)C)N(C)C(=O)[C@@H](NC(=O)[C@H]2CCCCN2C)C(C)C)OC(C)=O)n1)NC(=O)OCc1ccccc1 | 13.6% [8.5 µM] | -2.9% [8.5 µM] (active) | 22.7% [8.5 µM] | 16.3% [8.5 µM] | 14.6% [8.5 µM] | 32.4% [8.5 µM] | -13.3% [8.5 µM] (active) | 23.8% [8.5 µM] | 13.8% [8.5 µM] | -69.7% [8.5 µM] (active)
16 | CCCCCCCC[n+]1ccc2ccccc2c1 | 99.7% | 42.4% | 69.4% | 53.8% | 66% | 35% | -19.4% (active) | 25.5% | 63.6% | 61.2%
17 | COc1ccc(/C=C\c2cc(OC)c(OC)c(OC)c2)c(NS(=O)(=O)c2ccc(F)cc2)c1O | 6.21% (active) | 12.5% | 34.9% | 37.4% | 19.1% | 31.3% | -28.4% (active) | 40.1% | 19.3% | 63.2%
18 | CC[C@H](C)[C@H](NC(=O)c1nccn1C)C(=O)N(C)[C@H](C[C@@H](OC(C)=O)c1nc(C(=O)N[C@@H](Cc2ccccc2)C[C@H](C)C(=O)OC)cs1)C(C)C | 10.5% | -6.75% (active) | 15.8% | 37.3% | 9.94% (active) | 25.2% | -0.799% (active) | 55.7% | 17.6% | 51.2%
19 | O=[N+]([O-])CC(O)C(Cl)(Cl)Cl (stereo not drawn) | 102% | 111% | 81.1% | 106% | 99.1% | 94.9% | 107% | 107% | 99.8% | 102%
20 | COc1cc(NCCCN=C(N)N)c2ncccc2c1 | 98.6% | 83.9% | 73.4% | 81.8% | 58.5% | 83.7% | 72.1% | 90.3% | 104% | 99.6%
21 | COC(=O)[C@@H](C)C[C@H](Cc1ccc(F)cc1)NC(=O)c1csc([C@@H](C[C@H](C(C)C)N(C)C(=O)[C@@H](NC(=O)[C@H]2CCCCN2C)C(C)C)OC(C)=O)n1 | 15.6% | 3.51% (active) | 63.8% | 36.6% | 6.95% (active) | 28.4% | -32.8% (active) | 42.2% | 23.1% | 58.9%
22 | O=C(O)CNC(=O)C(Cl)(Cl)Cl | 96% | 97.1% | 85.1% | 100% | 84.8% | 91.6% | 99% | 102% | 99% | 96.6%
23 | CC1=C2[C@@H](CC1)[C@]1(C)O[C@@](C(C)C)(C[C@H]1O)[C@H]2OC(=O)C1CC1c1ccccc1 (stereo partly drawn) | 89.8% | 103% | 88% | 102% | 84.3% | 56.9% | 85.4% | 75.6% | 93.3% | 105%
24 | CC[C@H](C)[C@H](NC(=O)[C@H]1CCCCN1C)C(=O)N(C)[C@H](CCc1nc(C(=O)N[C@@H](Cc2ccccc2)C[C@H](C)C(=O)OC)cs1)C(C)C | 12.3% | -3.3% (active) | 56.3% | 35.2% | 10.2% | 24.3% | -22.1% (active) | 41.5% | 24% | 65.6%
25 | CCCOC(=O)N[C@H]1CCc2c(Br)c(OC)c(OC)c(OC)c2-c2ccc(SC)c(=O)cc21 | 7.9% (active) | 12.2% | 19.6% | 23.1% | 17.6% | 21.1% | -29.9% (active) | 17.8% | 8.1% (active) | 64.7%

— PubChem BioAssay (NCI)
